Results filed as inconclusive are left out. A call without a number means that no potency is given here. Activity calls are given as the source filed them. The call rests on the fitted dose curve; in most records, active means well fitted inhibition curve with a large enough effect; inconclusive means small, poorly fitted or top-dose-only effect; inactive means flat fitted curve, though single readings scatter.
Assay: P-glycoprotein substrates identified in KB-8-5-11 adenocarcinoma cell line, qHTS therapeutic library screen (AID 1346987); further: nearly all actives have a fitted effect of over 65% in size
Conditions: KB-8-5-11 (P-gp overexpressing) viability, CellTiter-Glo, 72 h; series mostly up to 44.5 µM
Summary of the method: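 KB-8-5-11, a colchicine-selected P-gp-overexpressing KB-3-1 subline, was grown without colchicine for the assay. Cells were seeded at 500 cells/well, dosed in concentration-response and incubated 72 h at 37 degree C, 5% CO2. Viability was read by CellTiter-Glo luminescence.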
For CC(C)c1cc(-c2ccc(F)c3ccccc23)nc(N)n1, the Potency was “inactive”. For COc1ccccc1N1CCN(CC(C(=O)NC(C)(C)C)c2ccccc2)CC1 (stereo not drawn), the Potency was “inactive”. In the case of COc1cc2nc(N3CCN(C(=O)COc4c(OC)cccc4C(C)C)CC3)nc(N)c2cc1OC, the Potency is reported as “inactive”.

From PubChem BioAssay (NCATS)
